From PubChem BioAssay (NCATS)
Results filed as inconclusive are left out. Where a call stands in place of a potency, no number is given. Unmarked numbers belong to inactive results. Calls of active or inactive are those of the source. Unless noted, calls follow the shape of the dose curve; as a rule, active = well fitted curve in the direction sought with a large enough effect; inconclusive = small, poorly fitted or top-dose-only effect, or another doubt; inactive = no such curve, though single readings can be large; an effect the other way counts as inactive or inconclusive. Square brackets hold non-standard residues; d marks the D form. Peptide text beside a SMILES is read from it. PhLac = O=C(O)[CH](O)Cc1ccccc1; NMeV = CN[CH](C(=O)O)C(C)C

How the values were obtained:
CRL-7250 = normal cell line; experiment: qHTS assay to identify novel small-molecules to repurpose for Merkel cell carcinoma treatment (AID 1296009); details: MCC and control cell lines, CellTiter-Glo viability, 72 h; series mostly up to 92 µM; also: nearly all actives have a fitted effect of over 60% in size
Procedure, shortened: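 Cells were incubated with compound for 72 hr at 37 degree celsius before CellTiter-Glo addition. Luminescence was normalized with no-cell wells as full cytotoxicity and DMSO as baseline.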

[1] = Primary qHTS for inhibitors of SARS-S pseudo-typed particle cell entry (AID 1479145; calls by dose curve; also: nearly all actives have a fitted effect of over 45% in size)
[2] = Primary qHTS for Huh7 cytotoxicity: counterscreen for inhibitors of MERS-S pseudotyped particle cell entry (AID 1479147; calls by dose curve); details: outcome: dose series up to 57.1 µM unless noted
[3] = Primary qHTS for inhibitors of MERS-S pseudo-typed particle cell entry (AID 1479149; calls by dose curve; also: nearly all actives have a fitted effect of over 60% in size)
[4] = Primary qHTS for Vero E6 cytotoxicity: counterscreen for inhibitors of SARS-S pseudo-typed particle cell entry (AID 1479150; calls by dose curve); details: outcome: dose series up to 57.1 µM unless noted
[5] = Cytotoxicity counterscreen for inhibitors of SARS-CoV-2 cell entry (AID 1645845; calls by dose curve; also: nearly all actives have a fitted effect of over 50% in size)
Procedure, shortened: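 HEK293-ACE2 cells (Expi293F stably expressing human ACE2) seeded overnight, then compound for 1 h plus 48 h at 37C. Viability as ATP content by luminescence; normalized to wells with cells and media-only wells.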

KB-3-1 = experiment: Cytotoxic Profiling of Annotated Libraries Using Quantitative High-Throughput Screening (AID 1296008); details: Five cell lines viability, CellTiter-Glo ATP luminescence, 48-72 h; max response: hits give low values; also: nearly all actives have a fitted effect of over 60% in size
Procedure, shortened: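 Cells exposed to compounds for 48 or 72 hr at 37 degrees Celsius. Viability read as ATP-coupled luminescence with CellTiter-Glo after 10 min at room temperature.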

[6] = biological target: Luciferin 4-monooxygenase (Photinus pyralis) (UniProt P08659); experiment: Biochemical firefly luciferase enzyme assay for NPC (AID 624030);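 also: purified P. pyralis luciferase at 10 nM with luciferin and ATP substrate; nearly all actives have a fitted effect of over 70% in size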
Procedure, shortened: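 Purified P. pyralis luciferase at 10 nM in 50 mM Tris Acetate (final), luminescence read within 5 minutes of enzyme addition to compounds. Activity normalised to PTC124 versus DMSO; concentration-response curves classed by r2, magnitude and activity.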

[7] = qHTS Assay for Identifying Gametocytocidal Compounds (AID 743244);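 also: actives lower the fluorescent signal which means gametocytes are killed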; details: P. falciparum 3D7 stage III-V gametocytes, alamarBlue, 72 h; max response: hits give low values
Procedure, shortened: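 In this qHTS viability screen, late-stage 3D7 gametocytes are incubated with compound for 72 h, then with alamarBlue for 24 h; reduced resorufin fluorescence marks killing.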

[8] = biological target: Glutathione peroxidase 1 (Homo sapiens) (UniProt P07203); experiment: Primary qHTS Assay for Inhibitors of Recombinant Selenoprotein Glutathione Peroxidase 1 (GPX1) (AID 1845191); also: nearly all actives have a fitted effect of over 65% in size
Procedure, shortened: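 GR-coupled assay: compounds preincubated 30 min at room temperature with GPX1, then reaction started with CHP; final 10 nM GPX1, 1 mM GSH, 0.5 mM CHP, 0.5 mM NADPH, 100 nM GR, 0.01% BSA, pH 7.5 Tris buffer. NADPH fluorescence (340/450 nm) read at 0 and 15 min.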

[9] = biological target: Phospholipid hydroperoxide glutathione peroxidase GPX4 (Homo sapiens) (UniProt P36969); experiment: Primary qHTS Assay for Inhibitors of Recombinant Selenoprotein Glutathione Peroxidase 4 (GPX4) (AID 1845192); also: nearly all actives have a fitted effect of over 65% in size
Procedure, shortened: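 GR-coupled assay: recombinant GPX4 preincubated 30 min with compound at room temperature; final 200 nM GPX4, 1 mM GSH, 0.5 mM cumene hydroperoxide, 0.5 mM NADPH, 100 nM GR, 0.01% BSA, pH 7.5 Tris. NADPH fluorescence (340/450 nm) read at 0 and 15 min.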

Glutathione peroxidase 1 (Homo sapiens), sequence (P07203 whole entry, looked up): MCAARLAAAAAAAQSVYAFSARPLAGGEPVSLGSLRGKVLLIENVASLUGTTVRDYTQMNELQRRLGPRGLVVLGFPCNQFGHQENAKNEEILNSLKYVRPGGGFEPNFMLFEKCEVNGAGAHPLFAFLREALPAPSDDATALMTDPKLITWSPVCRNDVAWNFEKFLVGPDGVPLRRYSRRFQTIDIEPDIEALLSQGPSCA
Phospholipid hydroperoxide glutathione peroxidase GPX4 (Homo sapiens), sequence (P36969 whole entry, looked up): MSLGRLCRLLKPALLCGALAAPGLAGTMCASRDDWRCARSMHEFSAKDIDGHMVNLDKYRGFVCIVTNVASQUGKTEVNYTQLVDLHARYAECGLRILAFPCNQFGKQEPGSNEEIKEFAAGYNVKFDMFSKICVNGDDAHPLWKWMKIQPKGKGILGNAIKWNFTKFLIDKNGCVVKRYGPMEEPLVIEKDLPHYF
Luciferin 4-monooxygenase (Photinus pyralis), sequence (P08659 whole entry, looked up): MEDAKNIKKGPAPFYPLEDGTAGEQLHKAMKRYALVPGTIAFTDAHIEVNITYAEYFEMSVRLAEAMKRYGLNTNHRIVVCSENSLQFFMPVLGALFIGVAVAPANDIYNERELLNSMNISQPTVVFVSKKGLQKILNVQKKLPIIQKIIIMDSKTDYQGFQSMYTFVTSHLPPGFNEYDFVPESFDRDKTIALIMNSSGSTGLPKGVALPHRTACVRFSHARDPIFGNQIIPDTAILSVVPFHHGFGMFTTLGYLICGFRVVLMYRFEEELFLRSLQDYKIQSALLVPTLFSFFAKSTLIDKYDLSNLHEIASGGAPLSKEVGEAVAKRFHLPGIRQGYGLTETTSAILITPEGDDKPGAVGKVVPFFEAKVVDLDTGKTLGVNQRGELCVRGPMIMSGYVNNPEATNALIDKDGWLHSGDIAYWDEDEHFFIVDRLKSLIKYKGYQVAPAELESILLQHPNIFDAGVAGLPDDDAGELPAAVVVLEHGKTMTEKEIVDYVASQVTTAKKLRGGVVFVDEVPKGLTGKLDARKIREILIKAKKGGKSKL

C=C1CCC2C(C)(C)CC(=O)CC2(C)C1CCC(C)CCOC(C)=O (centres undefined)
Potency (CRL-7250): inactive

O=C(O)/C=C/c1ccc(O)c(O[C@@H]2O[C@H](CO)[C@@H](O)[C@H](O)[C@H]2O)c1
Potency (CRL-7250): inactive

Cc1ccc(Sc2cncc3sc(C(N)=O)cc23)cc1
Potency (CRL-7250): inactive

CO[C@@H](Cc1ccc(OCCc2nc(-c3ccccc3)oc2C)c2ccsc12)C(=O)O
Potency (CRL-7250): inactive

CC(=O)OC[C@]12[C@H](OC(C)=O)[C@H](OC(=O)c3ccccc3)[C@@H]3[C@@H](OC(C)=O)[C@]1(OC3(C)C)[C@H](C)C[C@H](OC(=O)c1ccccc1)[C@@H]2OC(=O)c1ccccc1
Potency (CRL-7250): inactive

Cn1nccc1-c1ccccc1Oc1ccc(S(=O)(=O)Nc2nccs2)cc1C#N
Potency (CRL-7250): inactive

CC(C)(C)c1ccc(C(=O)Nc2cn3cc(-n4ccnc4)ccc3n2)cc1
Potency (CRL-7250): inactive

CC(=O)O[C@H]1C[C@@H](O)C(C)(C)C2C[C@@H](OC(C)=O)[C@@]3(C)C4=CCC(C(CO)CC(O)C5OC5(C)C)[C@]4(C)CCC3[C@]21C (some centres undefined)
Potency (CRL-7250): inactive

C/C=C/[C@@H]1C=C[C@@H]2C[C@H](C)CC[C@H]2[C@]1(C)/C(O)=C1/C(=O)[C@@H](CO)N(C)C1=O
Potency (CRL-7250): inactive

CC(C)=C1CC2[C@](C)(CC[C@@H](OC(=O)C3(C)OC3C)[C@@]2(C)O)CC1=O (some centres undefined)
Potency (CRL-7250): inactive

CC(C)C[C@H]1C(=O)N2CCC[C@H]2[C@]2(O)O[C@](NC(=O)[C@@H]3C[C@@H]4c5cccc6[nH]cc(c56)C[C@H]4N(C)C3)(C(C)C)C(=O)N12
Potency [1]: inactive
outcome [2]: inactive
Potency [3]: inactive
outcome [4]: inactive
Potency [5]: inactive
max response (KB-3-1): -14.2%

CC(C)=CCC[C@](C)(O[C@@H]1O[C@H](CO[C@@H]2OC[C@H](O)[C@H](O)[C@H]2O)[C@@H](O)[C@H](O)[C@H]1O)[C@H]1CC[C@]2(C)[C@@H]1[C@H](O)C[C@@H]1[C@@]3(C)CC[C@H](O[C@@H]4O[C@H](CO)[C@@H](O)[C@H](O)[C@H]4O[C@@H]4O[C@H](CO)[C@@H](O)[C@H](O)[C@H]4O)C(C)(C)[C@@H]3CC[C@]12C
Potency (CRL-7250): inactive

O=C(OC(C(F)(F)F)C(F)(F)F)N1CCN(Cc2cccc(Oc3ccccc3)c2)CC1
Potency (CRL-7250): inactive

COC(=O)C(CC1CCCC1)c1ccc(S(C)(=O)=O)cc1 (centres undefined)
Potency (CRL-7250): inactive

CC(CCO)CCC1C2(C)CCCC(C)(C)C2CC[C@@]1(C)O (some centres undefined)
Potency (CRL-7250): inactive

C=C1C(=O)O[C@@H]2C[C@H](C)[C@@]3(O)C=C(C(C)=O)[C@]4(CC3C[C@H]12)C(=O)O[C@H]1C[C@@H](C)C(CCC(C)=O)=CC[C@H]14 (some centres undefined)
Potency (CRL-7250): inactive

Cc1nnc2n1-c1sc(Br)cc1C(c1ccccc1Cl)=NC2
Potency [6]: inactive
max response [7]: 6.14%
outcome [2]: inactive
Potency [3]: inactive
outcome [4]: inactive
Potency [5]: inactive
Potency [8]: inactive
Potency [9]: inactive
max response (KB-3-1): -25.2%

Cc1ncc([N+](=O)[O-])n1C[C@H](O)CN1CCOCC1
Potency (CRL-7250): inactive

CC(=O)OC1(C)CC(O)C2(O)C=COC(OC3OC(CO)C(O)C(O)C3O)C12 (centres undefined)
Potency (CRL-7250): inactive

CC(C)c1ccc(NC(=O)Cn2cnc3c2c(=O)n(C)c(=O)n3C)cc1
Potency (CRL-7250): inactive

Cc1oc(S(=O)(=O)N2CCCCC2)cc1NC(=O)Nc1ccccc1
Potency (CRL-7250): inactive

C=C1CC/C=C(/CO)C(=O)C[C@@H]2[C@@H]1C[C@@]2(C)COC(C)=O
Potency (CRL-7250): inactive

C=C1CC23CC1CCC2C12OC(=O)C(C)(CCC1O)C2C3C(=O)O (centres undefined)
Potency (CRL-7250): inactive

CC(C)CC(=O)OC[C@H]1O[C@@](COC(=O)CC(C)C)(O[C@H]2O[C@H](CO)[C@@H](O)[C@H](O)[C@H]2OC(=O)CC(C)C)[C@@H](OC(=O)CC(C)C)[C@@H]1O
Potency (CRL-7250): inactive

CC(C)(C)NCCCNC(=O)c1cccc(Br)c1
Potency (CRL-7250): inactive

CC(=O)O[C@@H]1[C@H]2[C@@H](OC(=O)c3ccccc3)[C@@H](C)C[C@]2(O)[C@H](OC(C)=O)[C@@]2(C)[C@@H]3CC(C)(C)C(=O)[C@]3(OC(C)=O)C[C@@]12C
Potency (CRL-7250): inactive

C[C@@H]1O[C@@H](O[C@@H]2[C@@H](O[C@@H]3O[C@@H](C)[C@H](O[C@@H]4OC[C@H](O)[C@H](O[C@@H]5OC[C@@H](O)[C@H](O)[C@H]5O)[C@H]4O)[C@@H](O[C@@H]4OC[C@](O)(CO)[C@H]4O)[C@H]3O)[C@H](OC(=O)[C@]34CCC(C)(C)C[C@H]3C3=CCC5[C@@]6(C)C[C@H](O)[C@H](O[C@@H]7O[C@H](CO[C@@H]8OC[C@H](O)[C@H](O)[C@H]8O)[C@@H](O)[C@H](O)[C@H]7O)C(C)(C)C6CC[C@@]5(C)[C@]3(C)C[C@H]4O)OC[C@H]2O)[C@H](O)[C@H](O)[C@H]1O (some centres undefined)
outcome (CRL-7250): inactive [at 9.27 µM]

O=C(NCC1(N2CCN(c3ccccc3)CC2)CCOCC1)c1cccnc1Sc1ccccc1
Potency (CRL-7250): inactive

C=C1C(OC(C)=O)CCC2(C)CC3(O)OC(=O)C(C)=C3CC12 (centres undefined)
Potency (CRL-7250): inactive

OC[C@@]1(O)CO[C@@H](OC[C@H]2O[C@@H](Oc3ccccc3)[C@H](O)[C@@H](O)[C@@H]2O)[C@@H]1O
Potency (CRL-7250): inactive

NS(=O)(=O)c1ccc(NC(=O)Nc2ccc(F)cc2)cc1
Potency (CRL-7250): inactive

CC1(C)CC(=O)N(CCCCN2CCN(c3ncccn3)CC2)C(=O)C1
Potency (CRL-7250): inactive

CC/C=C\[C@H](O)[C@H](O)C1=C(C)C(=O)[C@]2(O1)C(=O)N[C@@](O)(C(=O)c1ccccc1)[C@@H]2O
Potency (CRL-7250): inactive

CC(O)(CC(=O)O)CC(=O)OCc1ccc(O[C@@H]2O[C@H](CO)[C@@H](O)[C@H](O)[C@H]2O)cc1 (some centres undefined)
Potency (CRL-7250): inactive

CC1=C2CC(=O)C(C)CC/C=C(\C)CC2OC1=O (centres undefined)
Potency (CRL-7250): inactive

C[C@@H]1O[C@@H](O[C@H]2[C@H](O[C@H]3[C@H](O[C@H]4CC[C@@]5(CO)C(CC[C@]6(C)C5CC=C5C7CC(C)(C)C[C@@H](O)[C@]7(C)CC[C@]56C)C4(C)C)O[C@H](C(=O)O)[C@@H](O)[C@@H]3O)OC[C@@H](O)[C@@H]2O)[C@H](O)[C@H](O)[C@H]1O (some centres undefined)
outcome (CRL-7250): inactive [at 9.27 µM]

C=CC1(C)CC2=CCC3C(C)(C(=O)O)CCCC3(C)C2CC1OC(C)=O (centres undefined)
Potency (CRL-7250): inactive

COc1cc(/C=C/C(=O)O[C@H]2[C@H](O)[C@@H](CO)O[C@@]2(CO)O[C@H]2O[C@H](CO)[C@@H](O)[C@H](O)[C@H]2O)cc(OC)c1O
Potency (CRL-7250): inactive

CNc1cc2[nH]c(=O)n(-c3ccc(NC(=O)NS(=O)(=O)c4ccc(Cl)s4)cc3)c(=O)c2cc1F
Potency (CRL-7250): inactive

CN(C)C(=O)C(O)C(Cc1ccccc1)NC(=O)c1cc2cc(Cl)ccc2[nH]1 (centres undefined)
Potency (CRL-7250): inactive

CC1=C2C[C@H]3O[C@@]3(C)CCC3O[C@@]3(C)C[C@@]2(O)OC1=O (some centres undefined)
Potency (CRL-7250): inactive

Cn1c(=O)c2nc(/C=C/c3cccc(Cl)c3)n(C)c2n(C)c1=O
Potency (CRL-7250): inactive

CC(C)C(C(=O)N1CCCC1C(=O)O)N(C)C(=O)C(O)Cc1ccccc1 (centres undefined) (H-[PhLac]-[NMeV]-Pro-OH; configuration not given here)
Potency (CRL-7250): inactive

CC(C)(O)C1OC1C1=CC(=O)C2(C)OC2C1O (centres undefined)
Potency (CRL-7250): inactive

CC#C[C@@H](CC(=O)O)c1ccc(OCc2ccc(CN3CCC4(C=Cc5ccccc54)CC3)s2)cc1
Potency (CRL-7250): inactive

Cn1ccnc1CCOC(c1cc2nccc(C(=O)O)c2[nH]1)c1ccccc1Cl (centres undefined)
Potency (CRL-7250): inactive

C[C@]12CCC(=O)C=C1[C@@H](O)C[C@@H]1[C@@H]2[C@@H](O)C[C@@]2(C)[C@H]1CC[C@]2(O)C(=O)CO
Potency (CRL-7250): inactive

O=C(NCc1ccc(OC(F)(F)F)cc1)C1c2ccccc2C(=O)N1C1CCOCC1 (centres undefined)
Potency (CRL-7250): inactive

CC(C)[C@@H]1C(=O)N(S(C)(=O)=O)[C@@H]2CCN(C(=O)/C=C/CN3CCCCC3)[C@H]21
Potency (CRL-7250): inactive

CC(=O)N[C@@H](CCCCN)C(=O)N(C)[C@@H](CC(C)C)C(=O)N[C@H](C(=O)N(C)[C@@H](Cc1ccccc1)C(=O)N[C@H](Cc1ccccc1)C(N)=O)C(C)C
outcome (CRL-7250): inactive [at 4.96 µM]

C=C1CCC2C(C)(C(=O)OC)CCCC2(C)C1CCC(C)CC(=O)O (centres undefined)
Potency (CRL-7250): inactive

CC1(C)CC[C@]2(C(=O)O)CC[C@]3(C)C(=CCC4[C@@]5(C)C[C@@H](O)[C@H](O)[C@@](C)(CO)C5[C@H](O)C[C@]43C)[C@@H]2C1 (some centres undefined)
Potency (CRL-7250): inactive

CO[C@H]1c2cc(C(C)C)c(O)c(O)c2[C@@]23CCCC(C)(C)C2[C@@H]1OC3=O (some centres undefined)
Potency (CRL-7250): inactive

O=C(NCc1nc2ccccc2c(=O)n1-c1ccc(F)cc1)Nc1ccc(Cl)c(C(F)(F)F)c1
Potency (CRL-7250): inactive

CC1(C)C(=O)N2c3ccccc3[C@]3(CC(n4cnc5ccccc5c4=O)C(=O)O3)[C@H]2N1O (some centres undefined)
Potency (CRL-7250): inactive

CC(=O)O[C@H]1C[C@@]2(C)[C@@H](C[C@@H](O)[C@H]3[C@@]4(C)CC[C@@H](O)[C@@H](C)[C@@H]4CC[C@@]32C)/C1=C(\CCC=C(C)C)C(=O)O
Potency (CRL-7250): inactive
